Out of some 2,300 compounds screened, fewer than 10 were called active.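 Rule for the calls: active = Signal drops as the depositor expects, and the fitted half-maximal dose is no more than ten times the top valid tested dose; inconclusive = Poor fit, or a flat curve whose signal drops by 30% to 70%; inactive = the rest.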 These entries were drawn from the full list.

A short description of the assay: growth restoration of Mot1-301 yeast on galactose, dose response, SUMO pathway inhibitor project, whole organism, S. cerevisiae, ATP luminescence, cherry-picked samples (AID 493004).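 Note: more negative values mean stronger growth rescue toward the control strain.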 Particulars: S. cerevisiae Mot1-301 galactose growth, 24 h, -100 = growth of slx-deleted rescue strain; series mostly up to 42 µM.
As to `Cc1ccc(CC2CC(=O)N(c3ccc4c(c3)OCCO4)C2=O)cc1` (centres undefined), the compound was called inactive.

For the compound `O=C(CCc1ccccc1)NNC(=O)c1ccc(Br)cc1`, the result was inactive.

With `Cc1ccc(N2C(=O)C3N=NN(CC(=O)N4N=C(c5cccc6ccccc56)CC4c4ccccc4)C3C2=O)cc1` (centres undefined), the compound was called inactive.

As for `CC1CCN(Cc2nc3c(c(=O)n(C)c(=O)n3C)n2CCc2ccccc2)CC1`, the outcome was inactive.

Consider `COc1cc(CNCc2ccc3c(c2)OCO3)c([N+](=O)[O-])cc1OC`, for which the outcome was inactive.

In the case of `O=C(Nc1ccccc1N1CCN(c2ccccc2)CC1)c1cccc(F)c1`, the result was inactive.

For the compound `N#CC(C#N)=CN=c1ccn(Cc2ccc(Cl)cc2Cl)cc1`, the call was inactive.

Take `Cc1cccc(C)c1NC(=O)C(Cl)C(=O)c1ccccc1` (centres undefined): the result was inactive.

For `Cc1cc(C)cc(NC(=O)C2CCCN(S(=O)(=O)c3ccc4[nH]c(=O)ccc4c3)C2)c1` (centres undefined), the call was inactive.

Turning to `Cc1cc(Br)ccc1NC(=O)c1cnc(N2CCN(c3ccccn3)CC2)c2ccccc12`, the call was inactive.

As to `Cc1ccc2c(c1)C(O)(CC(=O)c1cccnc1)C(=O)N2` (centres undefined), the outcome was inactive.

Consider `COc1ccc(OCCC(=O)c2ccc(OC)cc2)cc1`, for which the outcome was inactive.

As for `CCN(CC)C(=O)CSc1nnc(CNc2ccc(F)cc2)n1Cc1ccco1`, the compound was called inactive.

Take `O=Cc1ccc(Oc2cccc(C(F)(F)F)c2)nc1`: the outcome was inactive.

For `Cc1cc(C)cc(C(=O)NC(CC(N)=O)c2ccc(N3CCC(N4CCCCC4)CC3)c([N+](=O)[O-])c2)c1` (centres undefined), the result was inactive.

`CCCC(=O)N(CCN1CCOCC1)c1nc2ccc(OCC)cc2s1`: the result was inactive.

With `CC1=CC(=O)C=CC1(C)C(Cl)(Cl)Cl` (centres undefined), the result was inactive.

As to `CCc1nc2ccccc2c(C(=O)OC2CCCCC2=O)c1C` (centres undefined), the outcome was inactive.

Regarding `COC(=O)c1cc2occc2n1Cc1nc(-c2ccccc2C)oc1C`, the call was inactive.

Regarding `CCC(C)[C@H]1COCCS(=O)(=O)N1Cc1ccc(C)cc1` (some centres undefined), the outcome was inactive.

As for `Cc1nc2sc(C(c3ccco3)N3CCOCC3)c(O)n2n1` (centres undefined), the call was inactive.

For `COc1ccc(S(=O)(=O)N2CCOC2CNC(=O)C(=O)NCc2ccncc2)cc1C` (centres undefined), the outcome was inactive.

On to `O=C(NNS(=O)(=O)c1c(F)cc(F)c(Cl)c1F)C12CC3CC(CC(C3)C1)C2`, for which the compound was called inactive.

For `CCn1c(SCC(=O)N/N=C/c2ccccc2OCC(=O)O)nnc1-c1ccc(C(C)(C)C)cc1`, the compound was classed as inactive.

With `C=C(Cl)COC(=O)C1C2C=CC(C2)C1C(=O)O` (centres undefined), the call was inactive.

On to `CCOc1ccc(N(CC)S(=O)(=O)c2cccc3nsnc23)cc1`, for which the compound was called inactive.

`CCC(CC)C(=O)Nc1ccc(S(=O)(=O)Nc2nccs2)cc1`: the compound was classed as inactive.

Regarding `O=c1c2c(ncn1Cc1ccccc1)nc1n2CCC1`, the compound was called inactive.

As to `Cc1ccc(S(=O)(=O)CCC(=O)OCC(=O)N(C)C2CCS(=O)(=O)C2)cc1` (centres undefined), the call was inactive.

On to `COc1cc(C(=O)OCC(=O)NC(C)CCc2ccccc2)cc(OC)c1OC` (centres undefined), for which the outcome was inactive.

Regarding `O=C(NCc1ccccc1Cl)C(=O)NCC1CCCN1S(=O)(=O)c1cccs1` (centres undefined), the result was inactive.

In the case of `COc1cccc(NC(=O)c2nn(C34CC5CC(CC(C5)C3)C4)cc2[N+](=O)[O-])c1`, the compound was called inactive.

As to `CC(C)n1c(O)c(N=Nc2ccccn2)c2ccccc21`, the compound was classed as inactive.

Consider `CCCCC1=CC2=CC(=O)C(C)(OC(=O)CC)C(=O)C2=CN1CCCOC(C)C` (centres undefined), for which the result was inactive.

`Cc1ccc(Nc2cc(C)nc3c(C)ccc([N+](=O)[O-])c23)cc1`: the call was inactive.

For `CCC1(CC)NC(=O)N(CC(=O)OCC(=O)NC(=O)c2ccccc2)C1=O`, the outcome was inactive.

Take `CCN1CCCC1CNC(=O)Cn1cnc2ccc(S(=O)(=O)N3CCC(C)CC3)cc2c1=O` (centres undefined): the call was inactive.

On to `CN(C)/C(CN1CCCCC1)=C1\N=C(c2ccccc2)OC1=O`, for which the call was inactive.

Take `COC(=O)c1sccc1NC(=O)CC1C(=O)NCCN1C(=O)Nc1ccc(F)cc1F` (centres undefined): the compound was classed as inactive.

Consider `COc1cc(NC(=O)C2=CC(c3ccco3)=NS(=O)(=O)N2C)cc(OC)c1OC`, for which the result was inactive.

As for `CN(C)C(=O)c1coc2nc3ccccc3nc12`, the call was inactive.

Turning to `O=C(Nc1nccs1)C1CCN(S(=O)(=O)c2ccc(Cl)c(C(F)(F)F)c2)CC1`, the compound was classed as inactive.

With `Cc1cccc(-[n+]2c(-c3cccc(Br)c3)[nH]c3nc4ccccc4nc32)c1`, the compound was classed as inactive.

`COCCCN1C(=O)c2ccc(C(=O)Nc3ccc(OC)cc3OC)cc2C1=O`: the outcome was inactive.

Turning to `COc1ccc(/C=C(\C#N)C(=O)NCCCn2ccnc2)cc1`, the compound was classed as inactive.

Take `Cn1c(C(=O)NCCc2ccsc2)cc2c(=O)n(C)c3ccccc3c21`: the call was inactive.

With `CN(NC(=O)c1ccccc1F)c1nc(C(F)(F)F)nc2ccccc12`, the result was inactive.

With `Cc1cc(C)c2c(Cn3ccnc3)cc(=O)oc2c1`, the result was inactive.

For `COc1ccc(-c2cn(-c3ccc(C)cc3)c(=O)n2CC(=O)Nc2ccc(OC)c(OC)c2)cc1`, the outcome was inactive.

On to `O=C1CCC(=O)N1CCOP1(=O)COc2ccccc2OC1`, for which the result was inactive.

For `CCOc1ccc(C(C(=O)NC2CCCC2)N(C(=O)c2snc(C(N)=O)c2N)C2CCCC2)cc1` (centres undefined), the call was inactive.

As to `Cc1ccc(O)c(CNc2nc3ccccc3n2C)c1`, the compound was called inactive.

On to `NC(=O)c1cc(S(=O)(=O)N2CCCC2)ccc1OCc1ccc(F)cc1`, for which the compound was called inactive.

As for `COc1ccccc1CSc1ncc(-c2ccc([N+](=O)[O-])cc2)[nH]1`, the call was inactive.

In the case of `O=C(CP(=O)(c1ccccc1)c1ccccc1)N1CCOCC1`, the compound was called inactive.

As for `N#CC1=C(N)Oc2n[nH]c(CSc3ccccc3)c2C12C(=O)Nc1ccccc12` (centres undefined), the compound was called inactive.

On to `COc1ccc(OC)c2c(N)c(C#N)c(C(F)(F)C(F)(F)F)nc12`, for which the call was inactive.

Regarding `COCCNC(=O)C(c1ccc(C)cc1)N(C(=O)CCC(=O)Nc1ccccn1)c1cccc(C)c1` (centres undefined), the outcome was inactive.

As for `CC(C)c1cc(C(=O)N/N=C/C(Br)=C/c2ccccc2)n[nH]1`, the compound was called inactive.

Turning to `CCCc1cc(=S)n2c([nH]c3ccccc32)c1C#N`, the call was inactive.

Take `CCOc1ccc(Cn2c(SCCCCC#N)nc3c2c(=O)n(C)c(=O)n3C)cc1OCC`: the outcome was inactive.

In the case of `COc1cccc(-n2c(SCC(=O)NC3CCCCC3)nc3n[nH]c(C)c3c2=N)c1`, the compound was called inactive.

On to `Cc1ccc(C)c(S(=O)(=O)n2cnc3ccccc32)c1`, for which the compound was classed as inactive.

Take `COc1ccc(C(=O)OCC(=O)c2ccc(C)c(S(=O)(=O)N3CCOCC3)c2)cc1OC`: the call was inactive.

For `Cc1cccc(N(C(=O)c2ccc(CN3CCOCC3)o2)C(C(=O)NC2CCCCC2)c2ccc(F)cc2)c1` (centres undefined), the compound was called inactive.

As for `O=C(NC1CCCCC1)c1ccc2c(=O)n(CC3CCCO3)c(=O)[nH]c2c1` (centres undefined), the compound was called inactive.

As to `CCOCCCNCc1ccc(OCc2ccc(F)cc2)c(OC)c1`, the call was inactive.

With `COc1cccc(CN(C)CC2CCCN(CCc3ccc(Cl)cc3)C2)c1OC` (centres undefined), the call was inactive.

As to `COc1cccc(OC)c1C(=O)Nc1ccc2c(c1)n(C)c(=O)n2C`, the outcome was inactive.

Consider `COC(=O)/C=C\C(=O)Nc1cccc([N+](=O)[O-])c1`, for which the compound was classed as inactive.

As to `CC(C)Cc1nc(N2CCOCC2)c(C#N)c2c1CCC2`, the compound was classed as inactive.

On to `COc1ccc(-c2[nH]nc3c2C(c2ccncc2)C(C#N)=C(N)O3)cc1` (centres undefined), for which the outcome was inactive.

`COc1cc(CN2CCNC(=O)C2CC(=O)NCCc2ncccc2C)cc(OC)c1` (centres undefined): the call was inactive.

Regarding `CC(C)CCNC(=O)Cn1c(=O)oc2cc(S(=O)(=O)N3CC(C)CC(C)C3)ccc21` (centres undefined), the compound was called inactive.

With `CCc1cc2c(=O)c(-c3ccc(F)cc3)c(C(F)(F)F)oc2cc1OCC(=O)O`, the result was inactive.

For `CCc1c(C)nc(N2CCN(Cc3ccccc3)CC2)[nH]c1=O`, the call was inactive.

Consider `Cc1cc(C)c(OCC(=O)N/N=C/c2ccco2)c(C)c1`, for which the compound was classed as inactive.

Regarding `CC1=NC2(CCCc3c2no[n+]3[O-])N(O)C1(C)C` (centres undefined), the compound was classed as inactive.

`CCCCC(=O)N/N=C(\C)CC(=O)Nc1cc(Cl)ccc1OC`: the call was inactive.

As for `CC(NC(=O)c1ccc(Cl)cc1)C(=O)N1CCCCC1` (centres undefined), the compound was called inactive.

With `CCc1ccccc1NC1c2ccccc2C(=O)N1c1cccnc1` (centres undefined), the outcome was inactive.

On to `COc1ccccc1N1CCN(C(=O)C(=O)N/N=C/c2ccccc2F)CC1`, for which the result was inactive.

With `N#CC1=C(N)OC2=C(C(=O)CCC2)C1C1CC=CCC1` (centres undefined), the compound was classed as inactive.

For `Cc1cc(C)c2nc(-c3cccnc3)cc(C(=O)Nc3ccc(S(=O)(=O)Nc4onc(C)c4C)cc3)c2c1`, the compound was called inactive.

In the case of `CSc1nc2ccc(NC(=O)c3c(F)cccc3F)cc2s1`, the call was inactive.

Take `COc1ccccc1/C=C/C(=O)NC(=S)N1CCOCC1`: the compound was called inactive.

With `CCCCNC(=O)c1ccccc1NC(=O)C1=C(C)OCCS1`, the outcome was inactive.

For `C=CCC(NCCCO)c1cccc(OC)c1OC` (centres undefined), the compound was called inactive.

For `O=C(OC1CCOC1=O)c1cccc(S(=O)(=O)Nc2ccc(F)cc2)c1` (centres undefined), the compound was called inactive.

In the case of `CCOC(=O)C1(Cc2cccc(OC)c2)CCCN(S(=O)(=O)c2cccnc2)C1` (centres undefined), the outcome was inactive.

For the compound `Cc1ccc(S(=O)(=O)N2[C@@H](c3ccc(Br)cc3)C(C(=O)O)=C[C@H]2CC2CCCC2)cc1`, the outcome was inactive.

`CCN(CC)C(=O)CSC(Nc1cccc(F)c1)=C(C#N)C#N`: the result was inactive.

Turning to `Cc1ccc(NC(=O)Nc2cccc(C(F)(F)F)c2)nc1`, the result was inactive.

Turning to `O=C(NCC(=O)N(c1ccccc1)C(C(=O)NCC1CCCO1)c1ccccc1)c1cccs1` (centres undefined), the compound was called inactive.

As for `O=C(CSCc1ccc(Cl)cc1)N1CCCCC1`, the call was inactive.

As to `O=C1CC(c2ccccc2)C(=O)N1c1cccc(O)c1` (centres undefined), the call was inactive.

Turning to `Cc1nn(CCOc2ccccc2)c(=O)n1-c1ccccc1F`, the call was inactive.

In the case of `Oc1c(Cl)cc(Cl)c(Cl)c1Cc1c(O)c(Cl)cc(Cl)c1Cl`, the compound was classed as inactive.

Consider `CC(Oc1ccccc1[N+](=O)[O-])C(=O)N/N=C/c1ccoc1` (centres undefined), for which the result was inactive.

(Values after PubChem BioAssay AID493004 (Broad Institute, 2010).)
